The results in this text go back to PubChem BioAssay (Tox21).

Inconclusive results are not listed. Entries that show only a call come without a potency. A number with no mark means an inactive call. Activity calls are given as the source filed them. Calls come from the whole dose curve.

This test concerns the target Beta-2 adrenergic receptor (Homo sapiens) (UniProt P07550). The test can be described thus: Adrenergic beta2 receptor (ADRB2) small molecule agonists, cell-based qHTS assay (AID 1963593).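 Note: CHO cells stably overexpressing human ADRB2.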 As to conditions: CHO-ADRB2 cells, cAMP HTRF, 30 min; series mostly up to 92.4 µM. In outline: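 CHO cells stably over-expressing ADRB2 were plated overnight at 37C, then dosed with compounds plus a stimulation mix containing 100uM IBMX and 25uM Ro-20-1724 for 0.5hr at room temperature. cAMP was measured by HTRF competition, 1hr.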

Chain of Beta-2 adrenergic receptor (Homo sapiens) (P07550 whole entry, looked up): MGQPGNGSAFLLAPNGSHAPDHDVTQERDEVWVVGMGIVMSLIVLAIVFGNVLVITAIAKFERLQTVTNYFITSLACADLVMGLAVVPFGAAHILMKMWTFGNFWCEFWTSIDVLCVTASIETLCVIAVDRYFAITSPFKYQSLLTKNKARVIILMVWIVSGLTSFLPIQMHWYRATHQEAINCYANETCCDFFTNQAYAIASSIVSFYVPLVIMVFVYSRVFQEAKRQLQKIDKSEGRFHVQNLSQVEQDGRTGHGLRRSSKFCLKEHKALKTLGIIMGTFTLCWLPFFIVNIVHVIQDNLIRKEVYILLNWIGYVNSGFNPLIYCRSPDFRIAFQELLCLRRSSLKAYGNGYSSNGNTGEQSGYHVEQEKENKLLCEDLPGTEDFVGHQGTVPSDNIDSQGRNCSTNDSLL

For `Cc1ccccc1C=O`, the Potency entry is “inactive”.

`C[C@]12CC[C@@H]3c4ccc(O)cc4CC[C@H]3[C@@H]1CC[C@H]2O`: the Potency result was “inactive”.

Consider `O=C1O[C@H]([C@@H](O)CO)C(O)=C1O`, for which the Potency result is “inactive”.

With `CCCCC/C=C\C/C=C\CCCCCCCC(=O)O`, the Potency entry was “inactive”.

Consider `O=C(O)c1cn(-c2ccc(F)cc2)c2cc(N3CCNCC3)c(F)cc2c1=O`, for which the activation was -25.8% [at 19 µM].

`CCCCCC/C=C/CCCCCCCC(=O)O`: the Potency result was “inactive”.

Turning to `O=C(O)c1[nH]n(-c2ccc(S(=O)(=O)O)cc2)c(=O)c1N=Nc1ccc(S(=O)(=O)O)cc1`, the Potency result is “inactive”.

With `CCc1ccc(CCOc2ccc(CC3SC(=O)NC3=O)cc2)nc1` (stereo not given), the Potency result is “inactive”.

Turning to `O=C(O)CCCC(=O)O`, the Potency entry was “inactive”.

In the case of `Cc1ccc2ncccc2c1`, the Potency entry is “inactive”.

Turning to `C=CCc1ccc(O)c(OC)c1`, the Potency entry is “inactive”.

`CC(C)(C)C1CCC(O)CC1` (stereo not given): the Potency result is “inactive”.

For `NC(=O)c1cnccn1`, the Potency entry was “inactive”.

For `CCCCNC(=O)NS(=O)(=O)c1ccc(C)cc1`, the Potency entry was “inactive”.

As to `Nc1ccc(C(=O)O)cc1`, the Potency result was “inactive”.

Consider `NC(=O)c1ncn([C@@H]2O[C@H](CO)[C@@H](O)[C@H]2O)n1`, for which the Potency result was “inactive”.

Take `C[N+](C)(C)CCCCCC[N+](C)(C)C`: the Potency entry is “inactive”.

Take `NC(N)=NC(N)=NCCc1ccccc1`: the Potency result was “inactive”.

As to `c1ccc2cc3c(ccc4ccccc43)cc2c1`, the Potency result was “inactive”.

`CC(C)OB(OC(C)C)OC(C)C`: the Potency entry is “inactive”.

Take `CCC(=O)OC/C=C/c1ccccc1`: the Potency entry is “inactive”.

As to `CCCCCCCCCCCCCCCC[N+](C)(C)Cc1ccccc1`, the Potency entry is “inactive”.

For the molecule `NC(=O)NO`, the Potency entry was “inactive”.

`CC(=O)C1=C(C)[C@@H]2C[C@@]3(C1)[C@H](C)CC[C@H]3C2(C)C`: the Potency entry is “inactive”.

Turning to `O=C(O)c1ccc(O)cc1`, the Potency result was “inactive”.

Consider `COc1cc(OC)c(C(=O)CCCN2CCCC2)c(OC)c1`, for which the Potency entry is “inactive”.

Take `CCCCCCCCC/C=C/CC1CC(=O)OC1=O` (stereo not given): the Potency result is “inactive”.

For `CC(=O)OC/C=C(C)/C=C/C=C(C)/C=C/C1=C(C)CCCC1(C)C`, the Potency entry was “inactive”.

As for `Nc1c2c(nc3ccccc13)CCCC2`, the Potency entry is “inactive”.

Take `Cc1c(OCC(F)(F)F)ccnc1CS(=O)c1nc2ccccc2[nH]1` (stereo not given): the Potency result was “inactive”.

On to `O=C(Cl)c1c(Cl)c(Cl)c(C(=O)Cl)c(Cl)c1Cl`, for which the Potency entry was “inactive”.

As to `CCC(=O)/C=C/C1C(C)=CCCC1(C)C` (stereo not given), the Potency result was “inactive”.

For `NS(=O)(=O)c1cc2c(cc1Cl)NC=NS2(=O)=O`, the Potency entry was “inactive”.

Consider `O=CCCCC=O`, for which the Potency result was “inactive”.

On to `COC(C)COC(C)COC(C)CO` (stereo not given), for which the Potency result was “inactive”.

As for `CC(=O)O[C@]1(C(C)=O)CC[C@H]2[C@@H]3C[C@H](C)C4=CC(=O)CC[C@]4(C)[C@H]3CC[C@@]21C`, the Potency result is “inactive”.

For the molecule `O=C(O)c1ccc(S(=O)(=O)N(Cl)Cl)cc1`, the Potency result was “inactive”.

With `NCCCCCCN`, the Potency entry was “inactive”.

`CCCCCCCCCCCCCC(=O)OC(C)C`: the Potency entry is “inactive”.

As for `CCCNC(=O)NS(=O)(=O)c1ccc(Cl)cc1`, the Potency result is “inactive”.

For `OCC(O)CS` (stereo not given), the Potency result was “inactive”.

On to `CCCCC(CC)COC(=O)c1ccc(N(C)C)cc1` (stereo not given), for which the Potency entry was “inactive”.

Take `O=C1c2c(O)cccc2Cc2cccc(O)c21`: the Potency entry was “inactive”.

In the case of `N[C@@H](Cc1cc(I)c(Oc2cc(I)c(O)c(I)c2)c(I)c1)C(=O)O`, the Potency entry was “inactive”.

With `C[Si]1(C)O[Si](C)(C)O[Si](C)(C)O[Si](C)(C)O1`, the Potency result was “inactive”.

With `CCCCCCCC=O`, the Potency entry was “inactive”.

On to `c1ccc2scnc2c1`, for which the Potency entry was “inactive”.

With `C#C[C@]1(O)CC[C@H]2[C@@H]3CCc4cc(O)ccc4[C@H]3CC[C@@]21C`, the Potency result was “inactive”.

With `CN1C(=O)CC[C@H]1c1cccnc1`, the Potency result was “inactive”.

On to `CC(C)(C)NC(=O)[C@H]1CC[C@H]2[C@@H]3CC[C@H]4NC(=O)C=C[C@]4(C)[C@H]3CC[C@]12C`, for which the Potency entry is “inactive”.

On to `Nc1ccc(S(=O)(=O)c2ccc(N)cc2)cc1`, for which the Potency result was “inactive”.

As to `COC(=O)CCC(=O)OC`, the Potency result is “inactive”.

Take `Cc1cc(=O)oc2cc(O)ccc12`: the Potency entry is “inactive”.

As to `CC(C)=CCC/C(C)=C\CO`, the Potency entry was “inactive”.

For the molecule `CC(=O)c1nccs1`, the Potency entry is “inactive”.

As to `CCOc1ccc(NC(C)=O)cc1`, the Potency result was “inactive”.

For `CCOC(=O)/C=C\C(=O)OCC`, the Potency entry is “inactive”.

As to `NC(=O)NC1NC(=O)NC1=O` (stereo not given), the Potency result was “inactive”.

On to `c1cnc2c(c1)ccc1cccnc12`, for which the Potency entry is “inactive”.

On to `CCOC(=O)C(C)(C)Oc1ccc(Cl)cc1`, for which the Potency result was “inactive”.

Turning to `COCCOCCOCCO`, the Potency result is “inactive”.

For the molecule `COC(=O)c1cccnc1`, the Potency result is “inactive”.

For the molecule `OCc1cccc(Oc2ccccc2)c1`, the Potency entry was “inactive”.

As to `C/C=C(C)/C=C/C=C(C)C`, the Potency result was “inactive”.

For `CN(C)c1nc(N(C)C)nc(N(C)C)n1`, the activation is 17.3% [at 8.39 µM].

`COc1ccc(C(=O)c2ccccc2)c(O)c1`: the Potency entry was “inactive”.

`Cc1cc(C(C)(C)C)c(O)c(C(C)(C)C)c1`: the Potency result was “inactive”.

`O=C(O)c1ccc2c(c1)C(=O)OC2=O`: the Potency entry is “inactive”.

As for `CCCCCCCCC(=O)O`, the Potency entry is “inactive”.

Regarding `NS(=O)(=O)O`, the Potency entry is “inactive”.

For the molecule `O=C(Nc1ccccc1SSc1ccccc1NC(=O)c1ccccc1)c1ccccc1`, the Potency result is “inactive”.

For the molecule `CCCCCCCC/C=C\CCCCCCCC(=O)O`, the Potency result is “inactive”.

On to `COc1ccc(C)cc1N`, for which the Potency entry was “inactive”.

Regarding `Cc1ccnc2c1NC(=O)c1cccnc1N2C1CC1`, the Potency entry was “inactive”.

In the case of `Cc1ccc([N+](=O)[O-])cc1N`, the Potency entry was “inactive”.
